Screening results (PubChem)
IL1B secr inh = blocks inflammasome-driven IL-1 beta release. activity change, % at 57.5 µM. 4.7% of 360,000 active. THP-1 LPS/ATP IL-1B secretion, AlphaLISA, 16 h; stronger effect = lower value. AID 743279; in the data active = activity change below about -50%; inconclusive = mostly about -30% to -49%; also: % is scaled to controls: 0 for no effect and ±100 for the full control effect
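THP-1 cells pretreated 1 hr with compounds (up to 57.5 uM final), then stimulated with LPS (250 ng/mL final) plus ATP (1.25 mM final); secreted IL-1B measured by AlphaLISA after 16 hr, decreased signal indicating inhibition.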
PINK1 expr mod = modulators of PINK1 expression. 0.2% of 410,000 active. PINK1 immunofluorescence, high-content cytometry, 24 h. AID 624263. Potency, µM (titrated, usually from 76.6 µM), inactives show at the highest dose activation (PINK1 increase), hits mostly activators; active = well fitted activation curve with a large enough effect; inconclusive = small, poorly fitted or top-dose-only effect; cell line not stated here; also: potency is read from the fitted curve at half-maximal effect; % of control where 0% means no effect; nearly all actives have a fitted effect of over 65% in size
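Compound titrations (5 concentrations, 24 h) on a stable cell line; DMSO and CCCP controls. Endpoint: fixed-cell PINK1 immunofluorescence with mitochondrial, cell and nuclear markers, scanned by microplate cytometer.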
ATXN2 expr inh = reduces ATXN2 reporter expression in HEK-293 cells; 0.72% of 360,000 active; HEK-293 ATXN2-luciferase reporter, luminescence, 24 h; Potency, µM (top dose mostly 57 µM), for inactives: at the highest dose activity change, negative = inhibition, most hits filed as inhibitors; also: potency is read from the fitted curve at half-maximal effect; % is scaled to controls: 0 for no effect and ±100 for the full control effect; nearly all actives have a fitted effect of over 55% in size
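ATXN2-luciferase reporter cells (luciferase flanked by upstream and downstream ATXN2 gene portions) were treated 24 h at 37 °C with compounds at up to 57 uM. SteadyGlo luminescence gave expression; GF-AFC fluorescence gave viability.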
SW480 rerep = induces DNA re-replication in SW480 colon adenocarcinoma cells. SW480 DNA re-replication, Hoechst DNA content imaging, 48 h. Potency, µM (series often up to 46.1 µM), inactives show top-dose re-replication activation, most hits filed as activators. 1.8% of 340,000 active. AID 624297; also: potency is read from the fitted curve at half-maximal effect; % of control where 0% means no effect; nearly all actives have a fitted effect of over 55% in size
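SW480 cells exposed to compounds for 48 hr at 37 C, 5% CO2, then Hoechst-stained 40 min. Nuclear DNA content imaged by fluorescence scanning (405 nm excitation, 500-530 nm emission); re-replication scored as increased high-intensity nuclei.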
ATXN viability = reduces viability in counter-screen for ATXN expression inhibitors | S2 cells (HEK-293 line with an ATXN2-luciferase reporter) viability, CellTiter-Fluor protease fluorescence, 24 h | Potency, µM (highest dose often 56.7 µM), hits mostly cytotoxic | 0.49% of 400,000 active; also: potency is read from the fitted curve at half-maximal effect; nearly all actives have a fitted effect of over 40% in size
MCF10A rerep = inducers of DNA re-replication in MCF 10A breast cells. MCF 10A DNA re-replication, Hoechst nuclear intensity, 48 h. Potency, µM (titrated, usually from 46.1 µM), inactives show top-dose activity, positive = re-replication, hits mostly activators. 2.9% of 350,000 active; also: potency is read from the fitted curve at half-maximal effect; % of control where 0% means no effect; nearly all actives have a fitted effect of over 50% in size
Numbers without * were called inactive; i = inactive; ? = inconclusive; . = not tested or not shown; [ ] = remark or other dose. Only some compounds are listed: those with a hit (about 7.1% of all), similar ones and a draw of the others. Unless noted, calls follow the shape of the dose curve; as a rule, active = well fitted curve in the direction sought with a large enough effect; inconclusive = small, poorly fitted or top-dose-only effect, or another doubt; inactive = no such curve, though single readings can be large; an effect the other way counts as inactive or inconclusive.

SMILES	IL1B secr inh	PINK1 expr mod	ATXN2 expr inh	SW480 rerep	ATXN viability	MCF10A rerep
CCCCOc1ccc(C(=O)N/N=C/c2ccc(OCCN3CCCCC3)c(OC)c2)cc1	-80*	0%	?	?	?	?
CCc1nc2c(OCc3ccc(Cl)cc3)cccn2c1N(C)C(=O)c1ccco1	-62*	0%	?	.	?	.
COc1cc2c3nnc(-c4ccc(F)cc4)c-3cn(Cc3ccccc3)c2cc1OC	-95*	?	16µM*	?	i	?
Cc1oc(-c2ccccc2)cc1C(=O)Nc1cccc(C(=O)O)c1	25	-4%[38.3 µM]	21%	-9%	i	?
COc1cc(OC)cc(C(=O)Nc2cc(-c3nc4ccccc4[nH]3)ccc2C)c1	.	3%	?	.	?	.
CCc1nnc(N/N=C/c2ccccc2F)n1N	42	3%	-28%	?	i	26µM*
O=C(/C=C/c1ccccc1)N(Cc1cccc(Cl)c1)C1CCS(=O)(=O)C1 (centres undefined)	-23	-1%	-2%	-91%	i	?
Cn1c(=O)c2c(-c3ccccc3)n3c4ccccc4nc(-c4ccccc4)c3c2n(C)c1=O	.	2%	-5%	.	i	.
CC(C)(C)c1nnc2sc(SCC(=O)c3ccccc3)nn2c1=O	-13	1%	-27%	2%	i	?
COC(=O)[C@@]12C[C@@H](CC(=O)NCc3cccc(C(F)(F)F)c3)C(=O)N(Cc3ccc4c(c3)OCO4)C1=CCC(C)(C)C2	-71*	.	.	.	.	.
O=C(C=Cc1ccc(O)cc1)c1ccc(O)cc1O	.	.	39%	.	.	.
CC1=C(C(=O)Nc2ccc(C)cc2C)C(c2cc(Br)ccc2F)n2ncc(C(=O)Nc3ccc(C)cc3)c2N1 (centres undefined)	.	3%	.	.	.	.
Cc1ccc(OC(=O)c2cccc([N+](=O)[O-])c2)c(-n2nc3ccccc3n2)c1	2	22%	66%	-53%	i	-2%
CCCn1c2ccc(F)cc2c2nnc(SCCN3CCCCC3)nc21	-30	3%	-8%	?	?	?
COc1ccc(-c2nc(NC(=O)Cn3cnnn3)sc2C)cc1	-10	-1%	-22%	3%	i	2.1µM*
C/C(=N\NC(=O)c1ccncc1)c1cc2ccccc2o1	-17	0%	10%	3%	i	-4%
O=C1NC(=S)S/C1=C/c1ccc(N2CCOCC2)o1	12	21%	9%	?	.	?
O=C(c1ccc(S(=O)(=O)Nc2ccccc2)cc1)N1CCC1	-8	-2%	-8%	15µM*	i	-36%
CS(=O)(=O)N1CCN(/[N+]([O-])=N/Oc2ccc([N+](=O)[O-])cc2[N+](=O)[O-])CC1 (tested in a mixture with another compound)	.	-1%	.	.	.	.
Cc1oc2ccc(O)c(CN3CCCC3)c2c1C(=O)Nc1ccc(C(C)C)cc1	.	1%	?	.	.	.
Cc1nn2c(C)c(C(=O)NCC(C)c3ccccc3)cnc2c1-c1ccccc1 (centres undefined)	.	0%	.	.	.	.
c1cncc(CSc2ccc(-c3cccs3)nn2)c1	-60*	0%	29%	0%	i	2%
CCCn1c2ccc(C)cc2c2nnc(SCCN3CCOCC3)nc21	-61*	1%	-21%	-2%	i	12%
CCC(=O)N[C@@H]1c2ccccc2C2(CCN(Cc3[nH]c4c(Cl)cccc4c3C)CC2)[C@H]1OC	.	1%	.	.	?	.
CCOP(=O)(OCC)C(NC(=O)Nc1ccc(Cl)c(Cl)c1)c1ccccc1 (centres undefined)	-3	28%	-12%	-3%	i	15%
SMILES	IL1B secr inh	PINK1 expr mod	ATXN2 expr inh	SW480 rerep	ATXN viability	MCF10A rerep
Cc1ccc(NC(=O)C2CCCN(c3nnc(C)c4c(C)n(-c5ccccc5)nc34)C2)c(Cl)c1 (centres undefined)	.	0%	?	.	?	.
CCN(CC)S(=O)(=O)c1ccc(C)c(NC(=S)Nc2cccc(S(=O)(=O)N3CCCCCC3)c2)c1	?	25µM*	-22%	0%	?	14%
CN1CCN(c2ccc(NC(=O)c3ccc(-c4ccc(Br)cc4)o3)cc2)CC1	-92*	-2%	?	?	?	?
CCCCN(C=O)c1c(CC)nc2ccc(C(=O)N3CCN(c4ccccc4)CC3)cn12	-1	0%	-7%	.	i	.
Cc1[nH]c2ccc(C(=O)O)cc2c1C	9	0%[38.3 µM]	6%	26µM*	i	23µM*
Nc1nn(-c2ccccc2)nc1C(=O)OCc1ccccc1Br	.	1%	53%	.	i	.
CC(C)NC1=C(Cl)C(=O)c2ccccc2C1=O	-3	-5%[38.3 µM]	-16%	13µM*	?	?
CCS(=O)(=O)c1ccc(N=Nc2ccc(O)c3ncccc23)c(OC)c1	111	14µM*	?	4.6µM*	.	?
C#C[C@]1(O)CC[C@@H]2[C@@H]3CCc4cc(O)ccc4[C@H]3CC[C@@]21C	.	.	-16%	.	.	.
C[C@@H]1CCN(C(=O)[C@H](CCCNC(=N)N)NS(=O)(=O)c2cccc3c2NC[C@H](C)C3)[C@@H](C(=O)O)C1	.	.	.	4%	.	-1%
COc1cc(C)c(C2NC(=O)c3ccccc3N2)cc1C (centres undefined)	8	12%	-6%	7.3µM*	?	7.3µM*
CCn1c(-c2cccc(OC)c2)nc2cc(NC(C)=O)cc(C(=O)N3CCC[C@H]3C(=O)OC)c21	.	1%	.	.	i	.
Cc1ccc2nc(N3C(=O)C(O)=C(C(=O)c4ccc(C)o4)C3c3cccc(O)c3)sc2c1 (centres undefined)	-10	10%	0%	17%	.	23µM*
Fc1ccc(-n2cc(CNCCc3cccnc3)c(-c3ccccc3Cl)n2)cc1	-76*	1%	-24%	-5%	?	16%
COc1cccc2sc(Nc3nnc(-c4ccccc4Cl)o3)nc12	49	7%	?	2.6µM*	?	?
CCC(=O)Nc1ccc(N2CCN(C(=O)c3ccco3)CC2)c(Cl)c1	i	0%	-2%	4%	i	0%
COc1ccccc1NC(c1ccc(Cl)cc1)c1nnc(-c2cccc(F)c2)o1 (centres undefined)	.	1%	-22%	.	?	.
CN(C)CCN(C(=O)c1cccc(Cl)c1)c1nc2c(Cl)cccc2s1	0	9%	-9%	-4%	i	-8%
O=C(NCCc1csc(-c2cccnc2)n1)c1ccc(Cl)cc1	21	3%	6%	?	?	12µM*
CCN(CCCn1c(=S)[nH]c2ccc(N3CCOCC3)cc2c1=O)c1ccccc1	11	1%	?	?	.	18µM*
O=C(Cn1ncc(Cl)c(Cl)c1=O)N1CCN(S(=O)(=O)c2ccc3ccccc3c2)CC1	-103*	-3%	?	?	.	?
